In article PMC7862700, “An all-to-all approach to the identification of sequence-specific readers for epigenetic DNA modifications on cytosine”:

How the values were obtained:
Test in all cases: DAPPL (digital affinity profiling via proximity ligation, sequencing); 10 mM Tris-HCl pH 7.5, 50 mM NaCl, 1 mM DTT, 4% glycerol, room temperature, 30 min; GST-TFs on glutathione beads, 16-mer random dsDNA library, 0.1% formaldehyde crosslink after washing; high values mean tight binding
Settings in all cases: protein: recombinant; tags: N-terminal GST; dsDNA, one strand shown
[1] = target: T1, FLI1 (Homo sapiens, UniProt Q01543 1-452)
T1 sequence: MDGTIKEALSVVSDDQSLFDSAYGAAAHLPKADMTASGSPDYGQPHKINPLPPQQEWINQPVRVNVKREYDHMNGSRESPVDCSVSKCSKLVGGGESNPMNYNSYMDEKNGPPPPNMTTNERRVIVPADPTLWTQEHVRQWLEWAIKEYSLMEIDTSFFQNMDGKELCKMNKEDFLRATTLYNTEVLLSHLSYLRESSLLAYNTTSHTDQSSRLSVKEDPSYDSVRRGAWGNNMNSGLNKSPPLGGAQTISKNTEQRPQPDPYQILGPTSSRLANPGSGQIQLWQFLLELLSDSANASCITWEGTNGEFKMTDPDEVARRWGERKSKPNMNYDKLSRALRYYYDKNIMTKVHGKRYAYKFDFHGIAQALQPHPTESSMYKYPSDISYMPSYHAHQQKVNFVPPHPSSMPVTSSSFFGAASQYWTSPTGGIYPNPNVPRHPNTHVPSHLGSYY
Outline: (§1)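 The binding signal reported is, for every hexamer, its read frequency for a factor over its read frequency for the tag-only sample. Reads came from pools of yeast-expressed, GST-fused human transcription factors on glutathione beads, barcoded with DNA and mixed with that sample, which were incubated with 200 nmole of a random double-stranded 16-mer DNA library in Tris/NaCl/DTT/glycerol buffer at room temperature for 30 min. After washing, the pools were crosslinked with 0.1% formaldehyde, proximity-ligated with BsaI/T4 ligase for 1 h at 37 °C, PCR-amplified and sequenced on an Illumina NextSeq500.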

[2] = target: T2, ELK1 (Homo sapiens, UniProt P19419 1-428)
T2 sequence: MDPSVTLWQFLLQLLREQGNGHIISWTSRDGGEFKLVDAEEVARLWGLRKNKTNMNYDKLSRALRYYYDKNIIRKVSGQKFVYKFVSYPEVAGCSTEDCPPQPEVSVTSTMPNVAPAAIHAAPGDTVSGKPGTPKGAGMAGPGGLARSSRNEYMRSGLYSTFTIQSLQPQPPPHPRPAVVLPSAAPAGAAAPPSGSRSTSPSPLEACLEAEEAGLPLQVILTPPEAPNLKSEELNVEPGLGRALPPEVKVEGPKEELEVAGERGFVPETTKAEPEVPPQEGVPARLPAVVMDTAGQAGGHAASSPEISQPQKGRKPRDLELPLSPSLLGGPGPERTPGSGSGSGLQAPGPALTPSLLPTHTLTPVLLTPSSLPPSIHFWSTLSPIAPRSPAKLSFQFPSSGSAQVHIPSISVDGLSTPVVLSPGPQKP
Outline: as §1

[3] = target: T3, GABPA (Homo sapiens, UniProt Q06546 1-454)
T3 sequence: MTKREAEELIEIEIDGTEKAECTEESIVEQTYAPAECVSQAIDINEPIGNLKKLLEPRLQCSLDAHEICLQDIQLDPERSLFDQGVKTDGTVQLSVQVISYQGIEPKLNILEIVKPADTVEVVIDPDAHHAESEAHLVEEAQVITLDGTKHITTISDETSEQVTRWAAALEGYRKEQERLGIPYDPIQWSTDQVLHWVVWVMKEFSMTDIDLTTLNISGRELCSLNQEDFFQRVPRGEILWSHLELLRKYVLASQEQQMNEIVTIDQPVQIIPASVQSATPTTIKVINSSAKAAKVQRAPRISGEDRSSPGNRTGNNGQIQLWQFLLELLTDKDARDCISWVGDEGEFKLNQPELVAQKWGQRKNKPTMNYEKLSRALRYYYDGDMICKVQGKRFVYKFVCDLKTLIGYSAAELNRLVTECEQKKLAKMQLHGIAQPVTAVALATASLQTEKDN
Outline: as §1

[4] = target: T4, ERG (Homo sapiens, UniProt P11308 1-479)
T4 sequence: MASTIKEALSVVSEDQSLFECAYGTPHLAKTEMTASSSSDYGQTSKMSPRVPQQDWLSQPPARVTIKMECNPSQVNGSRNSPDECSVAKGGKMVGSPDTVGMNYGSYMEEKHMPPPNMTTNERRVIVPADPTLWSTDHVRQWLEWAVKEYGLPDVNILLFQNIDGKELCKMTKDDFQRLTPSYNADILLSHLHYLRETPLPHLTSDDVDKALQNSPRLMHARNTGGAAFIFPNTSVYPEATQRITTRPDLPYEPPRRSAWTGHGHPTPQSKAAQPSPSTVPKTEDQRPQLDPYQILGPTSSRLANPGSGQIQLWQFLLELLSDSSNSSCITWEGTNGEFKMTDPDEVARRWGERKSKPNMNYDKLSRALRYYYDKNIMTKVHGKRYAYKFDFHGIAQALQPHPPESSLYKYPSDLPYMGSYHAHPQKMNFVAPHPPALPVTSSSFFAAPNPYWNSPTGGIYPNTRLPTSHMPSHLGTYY
Outline: as §1

[5] = target: T5, EHF (Homo sapiens, UniProt Q9NZC4 1-300)
T5 sequence: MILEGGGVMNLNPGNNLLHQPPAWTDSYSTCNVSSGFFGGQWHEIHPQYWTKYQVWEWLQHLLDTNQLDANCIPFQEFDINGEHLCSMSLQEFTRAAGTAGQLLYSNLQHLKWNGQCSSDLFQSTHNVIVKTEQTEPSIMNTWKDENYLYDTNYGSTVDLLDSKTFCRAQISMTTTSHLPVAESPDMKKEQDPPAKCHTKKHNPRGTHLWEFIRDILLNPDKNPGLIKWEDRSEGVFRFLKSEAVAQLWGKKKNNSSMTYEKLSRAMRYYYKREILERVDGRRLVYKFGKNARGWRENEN
Outline: as §1

[6] = target: SPI1 (Homo sapiens, UniProt P17947 1-270)
Outline: as §1

[7] = target: SPIB (Homo sapiens, UniProt Q01892 1-262)
Outline: as §1

[8] = target: ETV5 (Homo sapiens, UniProt P41161 1-510)
Outline: as §1

[9] = target: T6, SPIC (Homo sapiens, UniProt Q8N5J4 1-248)
T6 sequence: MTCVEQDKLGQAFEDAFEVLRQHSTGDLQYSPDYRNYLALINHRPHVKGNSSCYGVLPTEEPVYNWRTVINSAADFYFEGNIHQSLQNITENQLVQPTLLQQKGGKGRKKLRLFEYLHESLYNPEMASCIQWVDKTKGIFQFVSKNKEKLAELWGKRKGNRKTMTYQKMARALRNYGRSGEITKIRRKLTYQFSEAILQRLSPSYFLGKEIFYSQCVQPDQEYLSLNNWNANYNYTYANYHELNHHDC
Outline: as §1

[10] = target: ELF4 (Homo sapiens, UniProt Q99607 1-663)
Outline: as §1

[11] = target: ETV1 (Homo sapiens, UniProt P50549 1-477)
Outline: as §1

[12] = target: T7, ETV3L (Homo sapiens, UniProt Q6ZN32 1-361)
T7 sequence: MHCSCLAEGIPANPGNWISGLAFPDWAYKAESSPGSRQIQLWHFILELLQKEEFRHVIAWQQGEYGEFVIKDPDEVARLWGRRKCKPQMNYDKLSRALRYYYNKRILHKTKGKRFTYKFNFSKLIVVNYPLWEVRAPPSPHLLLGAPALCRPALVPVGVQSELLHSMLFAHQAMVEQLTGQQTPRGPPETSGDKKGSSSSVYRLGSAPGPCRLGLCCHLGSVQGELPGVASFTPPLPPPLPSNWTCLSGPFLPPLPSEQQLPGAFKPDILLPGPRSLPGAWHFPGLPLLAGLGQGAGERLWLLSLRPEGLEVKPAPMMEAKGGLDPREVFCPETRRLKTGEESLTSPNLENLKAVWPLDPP
Outline: as §1

[13] = target: T8, ETS2 (Homo sapiens, UniProt P15036 1-469)
T8 sequence: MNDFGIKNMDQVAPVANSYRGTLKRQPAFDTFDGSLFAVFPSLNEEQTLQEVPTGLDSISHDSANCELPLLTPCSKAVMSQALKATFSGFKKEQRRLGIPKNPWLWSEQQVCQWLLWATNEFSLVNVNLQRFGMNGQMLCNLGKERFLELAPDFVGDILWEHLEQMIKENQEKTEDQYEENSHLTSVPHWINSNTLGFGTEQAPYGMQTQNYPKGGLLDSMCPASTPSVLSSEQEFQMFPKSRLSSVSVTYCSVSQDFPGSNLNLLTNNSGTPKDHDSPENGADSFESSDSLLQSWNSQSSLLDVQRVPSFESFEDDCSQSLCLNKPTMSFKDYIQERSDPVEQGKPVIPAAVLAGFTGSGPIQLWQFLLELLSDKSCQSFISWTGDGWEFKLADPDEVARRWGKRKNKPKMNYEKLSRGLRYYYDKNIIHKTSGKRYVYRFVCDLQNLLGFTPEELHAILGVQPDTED
Outline: as §1

[14] = target: T9, ETV3 (Homo sapiens, UniProt P41162-2 1-143)
T9 sequence: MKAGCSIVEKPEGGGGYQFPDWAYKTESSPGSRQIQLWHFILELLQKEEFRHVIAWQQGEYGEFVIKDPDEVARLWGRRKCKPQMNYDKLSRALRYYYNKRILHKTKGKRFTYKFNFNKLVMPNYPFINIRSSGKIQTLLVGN
Outline: as §1

[15] = target: ETV6 (Homo sapiens, UniProt P41212 1-452)
Outline: as §1

Sequence of ETV1 (P50549 whole entry): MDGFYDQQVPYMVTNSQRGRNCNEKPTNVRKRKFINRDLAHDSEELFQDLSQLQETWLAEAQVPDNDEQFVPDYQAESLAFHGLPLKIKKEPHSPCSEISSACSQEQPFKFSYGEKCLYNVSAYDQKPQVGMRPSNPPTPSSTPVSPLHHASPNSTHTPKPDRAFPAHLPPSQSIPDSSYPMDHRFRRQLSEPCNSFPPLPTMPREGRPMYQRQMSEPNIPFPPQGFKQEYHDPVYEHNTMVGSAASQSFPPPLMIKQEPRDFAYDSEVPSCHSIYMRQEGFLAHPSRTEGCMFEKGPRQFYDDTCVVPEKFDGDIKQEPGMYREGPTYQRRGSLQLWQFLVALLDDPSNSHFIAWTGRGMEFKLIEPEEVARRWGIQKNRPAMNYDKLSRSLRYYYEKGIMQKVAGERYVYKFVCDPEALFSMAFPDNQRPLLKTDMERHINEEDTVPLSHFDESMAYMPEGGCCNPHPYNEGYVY
Sequence of ETV5 (P41161 whole entry): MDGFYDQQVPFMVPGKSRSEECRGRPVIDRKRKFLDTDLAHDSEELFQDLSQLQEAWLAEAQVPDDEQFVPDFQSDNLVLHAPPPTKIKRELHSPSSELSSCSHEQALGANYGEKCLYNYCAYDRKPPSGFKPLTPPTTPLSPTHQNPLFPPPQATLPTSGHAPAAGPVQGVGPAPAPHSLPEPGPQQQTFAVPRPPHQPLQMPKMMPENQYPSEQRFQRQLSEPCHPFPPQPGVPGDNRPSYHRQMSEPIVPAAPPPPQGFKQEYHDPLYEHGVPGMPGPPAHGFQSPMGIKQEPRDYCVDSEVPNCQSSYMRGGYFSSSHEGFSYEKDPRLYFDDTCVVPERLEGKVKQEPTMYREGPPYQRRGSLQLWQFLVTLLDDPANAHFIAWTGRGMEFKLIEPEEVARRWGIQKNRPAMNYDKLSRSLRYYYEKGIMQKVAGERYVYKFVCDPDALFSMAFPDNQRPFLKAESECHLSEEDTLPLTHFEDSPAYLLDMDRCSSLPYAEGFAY
Sequence of ETV6 (P41212 whole entry): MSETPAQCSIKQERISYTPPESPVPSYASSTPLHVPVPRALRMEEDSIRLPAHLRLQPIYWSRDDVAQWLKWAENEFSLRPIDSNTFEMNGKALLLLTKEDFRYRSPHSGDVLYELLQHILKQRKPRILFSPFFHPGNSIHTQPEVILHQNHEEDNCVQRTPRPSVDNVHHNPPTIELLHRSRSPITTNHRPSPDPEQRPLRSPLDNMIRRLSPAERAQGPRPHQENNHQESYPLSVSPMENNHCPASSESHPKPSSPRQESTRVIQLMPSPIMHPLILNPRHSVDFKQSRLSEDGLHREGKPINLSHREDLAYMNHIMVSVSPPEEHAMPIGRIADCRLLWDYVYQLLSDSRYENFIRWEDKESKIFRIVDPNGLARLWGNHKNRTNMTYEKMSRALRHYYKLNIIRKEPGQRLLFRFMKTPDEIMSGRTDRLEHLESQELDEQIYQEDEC
Sequence of ELF4 (Q99607 whole entry): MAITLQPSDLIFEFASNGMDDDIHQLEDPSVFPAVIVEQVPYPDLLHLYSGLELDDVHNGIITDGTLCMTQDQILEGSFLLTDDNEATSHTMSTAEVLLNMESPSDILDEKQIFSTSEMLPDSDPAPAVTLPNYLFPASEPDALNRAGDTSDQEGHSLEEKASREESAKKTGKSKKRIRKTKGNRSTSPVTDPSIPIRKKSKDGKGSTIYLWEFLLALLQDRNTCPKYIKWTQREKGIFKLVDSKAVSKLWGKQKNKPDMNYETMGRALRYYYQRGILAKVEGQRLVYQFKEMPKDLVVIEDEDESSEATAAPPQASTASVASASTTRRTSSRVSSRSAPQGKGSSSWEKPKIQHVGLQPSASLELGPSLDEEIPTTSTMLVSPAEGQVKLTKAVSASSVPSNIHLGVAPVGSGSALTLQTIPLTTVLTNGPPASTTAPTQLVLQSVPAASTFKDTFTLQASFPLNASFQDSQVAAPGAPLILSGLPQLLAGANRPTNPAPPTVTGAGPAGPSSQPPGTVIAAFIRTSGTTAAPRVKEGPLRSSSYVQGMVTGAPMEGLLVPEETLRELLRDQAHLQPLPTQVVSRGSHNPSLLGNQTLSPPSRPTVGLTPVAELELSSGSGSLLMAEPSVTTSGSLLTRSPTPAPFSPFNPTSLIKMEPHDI
Sequence of SPIB (Q01892 whole entry): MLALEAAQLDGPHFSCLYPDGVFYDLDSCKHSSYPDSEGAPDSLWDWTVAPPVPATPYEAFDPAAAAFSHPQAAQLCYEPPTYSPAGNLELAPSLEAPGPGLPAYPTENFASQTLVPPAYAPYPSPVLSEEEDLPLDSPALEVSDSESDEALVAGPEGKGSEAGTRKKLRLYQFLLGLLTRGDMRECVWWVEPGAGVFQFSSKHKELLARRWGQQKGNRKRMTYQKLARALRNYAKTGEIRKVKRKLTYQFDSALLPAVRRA

## TGGTCA
[1]
  binding signal: 1.11 fold enrichment (6-mer frequency, TF over GST control)
[2]
  binding signal: 1 fold enrichment (6-mer frequency, TF over GST control)
[3]
  binding signal: 1.17 fold enrichment (6-mer frequency, TF over GST control)
[4]
  binding signal: 1.06 fold enrichment (6-mer frequency, TF over GST control)
[5]
  binding signal: 1.01 fold enrichment (6-mer frequency, TF over GST control)
[6]
  binding signal: 1.05 fold enrichment (6-mer frequency, TF over GST control)
[7]
  binding signal: 1.07 fold enrichment (6-mer frequency, TF over GST control)
[8]
  binding signal: 1.02 fold enrichment (6-mer frequency, TF over GST control)
[9]
  binding signal: 1.07 fold enrichment (6-mer frequency, TF over GST control)
[10]
  binding signal: 1.06 fold enrichment (6-mer frequency, TF over GST control)
[11]
  binding signal: 1.02 fold enrichment (6-mer frequency, TF over GST control)
[12]
  binding signal: 1.1 fold enrichment (6-mer frequency, TF over GST control)
[13]
  binding signal: 1.13 fold enrichment (6-mer frequency, TF over GST control)
[14]
  binding signal: 1.01 fold enrichment (6-mer frequency, TF over GST control)
[15]
  binding signal: 1.04 fold enrichment (6-mer frequency, TF over GST control)
